Inconclusive results are not listed. A call without a number means that no potency is given here. Activity calls are given as the source filed them. Calls come from the whole dose curve; as a rule, active = well fitted inhibition curve with a large enough effect; inconclusive = small, poorly fitted or top-dose-only effect; inactive = no such curve, though single readings can be large or run the other way.
Each compound was assayed against Cytochrome P450 3A7 (Homo sapiens) (UniProt P24462) (assay: Cytochrome P450 family 3 subfamily A member 7 (CYP3A7) small molecule antagonists: luciferase biochemical qHTS assay (AID 1963596; note: nearly all actives have a fitted effect of over 40% in size)). Settings: P450-Glo CYP3A7 enzyme luminescence, 1 h; series mostly up to 57.4 µM.
Chain of Cytochrome P450 3A7 (Homo sapiens) (P24462 whole entry, looked up): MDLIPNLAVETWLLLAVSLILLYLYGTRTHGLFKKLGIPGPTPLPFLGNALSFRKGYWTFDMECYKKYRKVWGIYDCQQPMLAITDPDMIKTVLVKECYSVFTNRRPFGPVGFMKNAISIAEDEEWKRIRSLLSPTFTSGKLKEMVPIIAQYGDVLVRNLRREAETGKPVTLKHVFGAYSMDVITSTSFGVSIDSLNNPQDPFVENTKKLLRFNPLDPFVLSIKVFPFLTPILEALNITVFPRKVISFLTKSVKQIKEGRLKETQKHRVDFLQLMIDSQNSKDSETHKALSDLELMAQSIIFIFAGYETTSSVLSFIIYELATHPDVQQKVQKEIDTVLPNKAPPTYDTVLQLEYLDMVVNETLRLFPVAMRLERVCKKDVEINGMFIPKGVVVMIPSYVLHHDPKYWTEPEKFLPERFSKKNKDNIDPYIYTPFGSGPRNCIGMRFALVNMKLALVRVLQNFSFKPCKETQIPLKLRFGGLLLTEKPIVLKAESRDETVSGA
How it was run: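 Luminescence from luciferin released by CYP3A7 from a proluciferin substrate, read 20 min after detection reagent. Compound and enzyme-substrate mix sat 10 min before NADPH regeneration solution; reaction ran 1 h at room temperature.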
Potency is the fitted concentration of half-maximal effect.

Row | SMILES | Potency
1 | O=c1oc2c(O)c(O)cc3c(=O)oc4c(O)c(O)cc1c4c23 | inactive
2 | Cc1nnc(NS(=O)(=O)c2ccc(N)cc2)s1 | inactive
3 | NC1=N[C@H]2[C@H](CS[C@H]2CCCCC(=O)O)N1 | inactive
4 | Nc1ccn([C@@H]2CS[C@H](CO)O2)c(=O)n1 | inactive
5 | N#Cc1ccc(C(c2ccc(C#N)cc2)n2cncn2)cc1 | inactive
6 | CC(C)Cn1cnc2c(N)nc3ccccc3c21 | inactive
7 | c1ccc([C@H]2CN3CCSC3=N2)cc1 | inactive
8 | Cn1ccc2cc3c(cc21)CCN3C(=O)Nc1cccnc1 | inactive
9 | C=CCn1c(=O)c2cnc(Nc3ccc(N4CCN(C)CC4)cc3)nc2n1-c1cccc(C(C)(C)O)n1 | 10 µM (active)
10 | CC(=O)OCC(CCn1cnc2cnc(N)nc21)COC(C)=O | inactive
11 | OC[C@H]1O[C@@H](OCCc2ccc(O)cc2)[C@H](O)[C@@H](O)[C@H]1O | inactive
12 | CC(=O)c1cnc2ccc(-c3cc(Cl)c(O)c(Cl)c3)nc2c1NC1CCC(CN(C)C)CC1 (stereo unspecified) | inactive
13 | CCc1c(O)cc(O)c(C(=O)c2ccc(OCCN3CCOCC3)c(OC)c2)c1CC(=O)N(CCOC)CCOC | inactive
14 | Cn1cnc([N+](=O)[O-])c1Sc1ncnc2nc[nH]c12 | inactive
15 | Cc1ccc(C(=O)Nc2ccc(S(=O)(=O)O)c3cc(S(=O)(=O)O)cc(S(=O)(=O)O)c23)cc1NC(=O)c1cccc(NC(=O)Nc2cccc(C(=O)Nc3cc(C(=O)Nc4ccc(S(=O)(=O)O)c5cc(S(=O)(=O)O)cc(S(=O)(=O)O)c45)ccc3C)c2)c1 | inactive
16 | C[C@@H](c1ncncc1F)[C@](O)(Cn1cncn1)c1ccc(F)cc1F | inactive

Source: PubChem BioAssay (NCATS)
